Results on 17 compounds are retold here after PubChem BioAssay (Tox21).

Values without a mark were called inactive. Inconclusive results are not listed. Calls of active or inactive are those of the source. Unless noted, the call rests on the fitted dose curve.

For assay [1], the target named is Estrogen receptor (Homo sapiens) (UniProt P03372). Description: qHTS assay to identify small molecule agonists of the estrogen receptor alpha (ER-alpha) signaling pathway in the presence of an antagonist (AID 1259383). Further: top concentration of the series differs between compounds; nearly all actives have a fitted effect of over 15% in size. The method, boiled down:
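Quantitative HTS confirmation: compounds titrated at 15 concentrations onto estrogen-deprived VM7Luc4E2 cells carrying a four-ERE luciferase construct, with ICI-182,780 present at 10.0nM final. Signal is luminescence after 22hr exposure.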
(Quantitative high-throughput screening tests each substance at several concentrations.)

Assay [2] is described as follows: qHTS assay to identify small molecule agonists or antagonists of the thyroid stimulating hormone receptor (TSHR) signaling pathway - wild type cell line counter screen (AID 1259384). In short, it runs like this: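 Wild-type HEK293 cells were plated 18 h at 37 C/5% CO2, pin-dosed with compound plus Ro20-1724 medium, held 30 min at room temperature, then given cAMP-d2 and anti-cAMP-cryptate; fluorescence was read after 1 h. Fifteen concentrations, triplicate.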

Assay [3] concerns the target Thyrotropin receptor (Homo sapiens) (UniProt P16473). Description: qHTS assay to identify small molecule antagonists of the thyroid stimulating hormone receptor (TSHR) signaling pathway (AID 1259385). Further: nearly all actives have a fitted effect of over 20% in size. The method, boiled down: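 TSHR-HEK293 cells were plated and held 18 h at 37C/5% CO2, then given compound plus Ro20-1724 and stimulated with TSH at 1.5 ng/mL final. After 30 min at room temperature, cAMP was detected with cAMP-d2/anti-cAMP-cryptate (1 h) by fluorescence.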

Assay [4] is described as follows: qHTS assay to identify small molecule agonists of the estrogen receptor alpha (ER-alpha) signaling pathway in the presence of an antagonist - cell viability counter screen (AID 1259386; active means well fitted curve in the direction sought with a large enough effect in the repeat runs; an effect the other way counts as inactive or inconclusive;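 further: series mostly up to about 92 µM; cells exposed to compounds for 22 h at 37 °C before the viability read; nearly all actives have a fitted effect of over 30% in size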). In short, it runs like this:
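The test measures whether compounds kill ER-alpha reporter cells (VM7Luc4E2) under antagonist co-treatment (ICI-182,780, 10.0nM). Fluorescence from CellTiter-Fluor is read after a 22hr exposure.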

Assay [5] addresses Progesterone receptor (Homo sapiens) (UniProt P06401). Description: qHTS assay to identify small molecule agonists of the progesterone receptor (PR) signaling pathway (AID 1346784). Further: nearly all actives have a fitted effect of over 30% in size. Further: potency means the concentration at half of the fitted maximal effect. In short, it runs like this: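 Using charcoal-stripped serum (2%) to limit endogenous steroids, PR-UAS-bla HEK 293T cells received compounds for 16 hr at 37C after 6 hr plating; beta-lactamase FRET fluorescence was recorded following 2 hr substrate loading at room temperature.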

Assay [6] has the same target. Description: qHTS assay to identify small molecule antagonists of the progesterone receptor (PR) signaling pathway (AID 1346795; active means well fitted inhibition curve with a large enough effect in the signal ratio in the repeat runs, not every such curve was filed as active; the % refers to the signal ratio). The method, boiled down:
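Inhibition of R5020-induced (1 nM final) beta-lactamase reporter signal in PR-UAS-bla HEK293T cells was scored by FRET fluorescence after overnight (16 hr) compound treatment.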

The nature of assay [7]: qHTS assay to identify small molecule antagonists of the progesterone receptor (PR) signaling pathway - cell viability counter screen (AID 1346798; active means well fitted curve in the direction sought with a large enough effect in the repeat runs; an effect the other way counts as inactive or inconclusive; further: series mostly up to about 92 µM; nearly all actives have a fitted effect of over 50% in size). In short, it runs like this:
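ATP content as viability readout: CellTiter-Glo luminescence, 30 min room temperature, in PR-UAS-bla HEK293T cells after 16 hr compound/R5020 treatment at 37C and 5% CO2.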

The nature of assay [8]: qHTS assay to identify small molecule antagonists of the TGF-beta/Smad signaling pathway - cell viability counter screen (AID 1346824; active means well fitted curve in the direction sought with a large enough effect in the repeat runs; an effect the other way counts as inactive or inconclusive; further: nearly all actives have a fitted effect of over 50% in size). The method, boiled down: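 SBE-bla HEK 293T cells were plated overnight at 37 C, then given compounds in DMSO plus TGF-beta1 (added as 0.25 ng/mL solution) for 5 hr. After the bla read, CellTiter-Glo was added to the same wells and luminescence read after 30 min at room temperature.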

Assay [9] is described as follows: qHTS assay to identify small molecule agonists of the TGF-beta/Smad signaling pathway - cell viability counter screen (AID 1346829; active means well fitted curve in the direction sought with a large enough effect in the repeat runs; an effect the other way counts as inactive or inconclusive; further: top concentration of the series differs between compounds; nearly all actives have a fitted effect of over 45% in size). In short, it runs like this: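 Same-well cytotoxicity: CellTiter-Glo added after the 2 hr room-temperature beta-lactamase substrate step, luminescence measured 30 min later; cells had 5 hr of compound at 37 C.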
Assay [10] is described as follows: qHTS assay to identify small molecule agonists of the progesterone receptor (PR) signaling pathway - cell viability counter screen (AID 1346799). Further: nearly all actives have a fitted effect of over 45% in size. The method, boiled down: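 Cytotoxicity in PR-bla HEK293T cells: 16 h compound, 37C; CellTiter-Glo added post-FRET read; luminescence after 30 min RT.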

Chain of Estrogen receptor (Homo sapiens) (P03372 whole entry, looked up): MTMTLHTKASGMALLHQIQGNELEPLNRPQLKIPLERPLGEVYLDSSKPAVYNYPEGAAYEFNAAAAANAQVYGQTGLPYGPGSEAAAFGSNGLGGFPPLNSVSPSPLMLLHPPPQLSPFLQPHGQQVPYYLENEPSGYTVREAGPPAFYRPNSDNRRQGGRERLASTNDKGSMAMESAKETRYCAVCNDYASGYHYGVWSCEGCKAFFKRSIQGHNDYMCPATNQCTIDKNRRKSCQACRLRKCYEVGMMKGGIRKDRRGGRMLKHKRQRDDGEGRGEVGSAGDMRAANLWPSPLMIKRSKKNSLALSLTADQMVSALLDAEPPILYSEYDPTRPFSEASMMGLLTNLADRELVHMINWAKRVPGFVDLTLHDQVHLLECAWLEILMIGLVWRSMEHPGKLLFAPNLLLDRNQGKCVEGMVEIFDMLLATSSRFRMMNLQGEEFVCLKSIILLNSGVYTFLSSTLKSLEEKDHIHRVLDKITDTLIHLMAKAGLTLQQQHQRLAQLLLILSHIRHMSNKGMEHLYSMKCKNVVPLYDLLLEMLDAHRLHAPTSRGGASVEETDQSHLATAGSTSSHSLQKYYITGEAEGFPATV
Chain of Thyrotropin receptor (Homo sapiens) (P16473 whole entry, looked up): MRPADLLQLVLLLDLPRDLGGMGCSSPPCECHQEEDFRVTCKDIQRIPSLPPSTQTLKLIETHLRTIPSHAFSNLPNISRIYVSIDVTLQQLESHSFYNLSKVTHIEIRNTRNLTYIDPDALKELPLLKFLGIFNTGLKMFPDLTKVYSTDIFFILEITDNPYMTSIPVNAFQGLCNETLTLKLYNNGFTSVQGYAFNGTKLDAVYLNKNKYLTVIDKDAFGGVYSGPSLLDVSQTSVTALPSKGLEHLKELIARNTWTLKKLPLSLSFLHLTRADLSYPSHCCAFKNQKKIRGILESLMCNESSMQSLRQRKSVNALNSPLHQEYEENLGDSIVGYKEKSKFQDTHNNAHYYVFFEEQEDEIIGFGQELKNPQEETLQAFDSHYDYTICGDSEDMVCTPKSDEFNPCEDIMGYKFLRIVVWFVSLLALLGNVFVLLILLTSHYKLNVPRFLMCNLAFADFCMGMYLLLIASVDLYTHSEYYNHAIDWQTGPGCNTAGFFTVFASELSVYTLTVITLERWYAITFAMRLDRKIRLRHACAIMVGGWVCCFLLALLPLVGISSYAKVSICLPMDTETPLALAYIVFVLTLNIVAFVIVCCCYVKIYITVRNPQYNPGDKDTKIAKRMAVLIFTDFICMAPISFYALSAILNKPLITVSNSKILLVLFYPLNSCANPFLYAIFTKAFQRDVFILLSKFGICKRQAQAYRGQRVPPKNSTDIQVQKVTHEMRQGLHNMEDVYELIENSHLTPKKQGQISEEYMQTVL
Chain of Progesterone receptor (Homo sapiens) (P06401 whole entry, looked up): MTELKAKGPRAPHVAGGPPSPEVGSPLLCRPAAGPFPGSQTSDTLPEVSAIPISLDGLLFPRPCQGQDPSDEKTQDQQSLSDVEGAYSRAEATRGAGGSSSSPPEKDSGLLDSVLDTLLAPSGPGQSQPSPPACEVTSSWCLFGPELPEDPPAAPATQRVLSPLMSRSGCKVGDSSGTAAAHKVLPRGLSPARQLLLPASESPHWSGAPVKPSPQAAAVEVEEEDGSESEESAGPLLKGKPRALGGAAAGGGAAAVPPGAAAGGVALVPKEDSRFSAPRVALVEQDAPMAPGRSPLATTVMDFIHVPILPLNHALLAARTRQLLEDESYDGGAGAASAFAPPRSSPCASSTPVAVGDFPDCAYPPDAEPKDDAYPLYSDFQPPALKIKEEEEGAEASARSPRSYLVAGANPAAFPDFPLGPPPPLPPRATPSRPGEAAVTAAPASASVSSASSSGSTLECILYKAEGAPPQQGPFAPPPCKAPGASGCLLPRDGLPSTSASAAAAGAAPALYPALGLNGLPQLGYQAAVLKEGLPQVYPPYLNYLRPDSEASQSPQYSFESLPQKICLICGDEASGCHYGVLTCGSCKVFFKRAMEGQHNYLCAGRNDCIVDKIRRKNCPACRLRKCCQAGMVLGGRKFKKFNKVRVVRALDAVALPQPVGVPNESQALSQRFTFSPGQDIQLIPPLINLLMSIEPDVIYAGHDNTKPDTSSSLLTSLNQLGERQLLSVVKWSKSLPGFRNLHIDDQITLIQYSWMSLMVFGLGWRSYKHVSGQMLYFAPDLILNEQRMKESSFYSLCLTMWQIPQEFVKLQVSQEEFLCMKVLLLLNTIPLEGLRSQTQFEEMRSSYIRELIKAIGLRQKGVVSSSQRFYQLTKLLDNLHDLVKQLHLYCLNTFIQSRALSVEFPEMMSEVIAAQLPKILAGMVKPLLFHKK

On to `COc1ccccc1N1CCN(CC(O)COc2cc(OC)c(OC)c(OC)c2)CC1` (stereo not drawn), for which the Potency entry in assay [1], in [5] and in [6] was “inactive” each time. Also, the compound was called inactive in [2], in assay [3], in assay [4], in assay [7], in assay [8] and in assay [9].
For the compound `CCCc1ccc(O)c(OC)c1`, the Potency entry in [1], in assay [5], in assay [6] and in assay [10] was “inactive” in each case. Further, the result in assay [2], in assay [3], in assay [4], in [7], in assay [8] and in assay [9] was inactive.
For the compound `CC(CC(=O)Cl)CC(C)(C)C` (stereo not drawn), the Potency entry in assay [1] and in [6] was “inactive” each time. Moreover, the result in assay [2], in [3], in [4], in [7], in assay [8] and in assay [9] was inactive. Besides, the Potency in [5] was 12.3 µM (active).
In the case of `CCOC(=O)CC(C(C)=O)C(C)=O`, the Potency entry in [1], in assay [5], in assay [6] and in assay [10] was “inactive” each time. The outcome in assay [2], in assay [3], in assay [4], in [7] and in assay [9] was inactive.
As for `CCCCN(CCCC)CCCCCCN(CCCC)CCCC`, the Potency result in assay [1], in assay [5], in [6] and in [10] was “inactive” each time. The result in assay [2], in [3], in [4], in [7], in assay [8] and in [9] was inactive.
In the case of `CC(O)C(CO)C(C)O` (stereo not drawn), the Potency result in [1], in assay [5], in [6] and in assay [10] was “inactive” throughout. For the same compound, the compound was classed as inactive in [2], in assay [3], in assay [4], in assay [8] and in [9].
Turning to `O=C1c2ccccc2C(=O)N1CO`, the Potency entry in [1], in assay [5], in [6] and in assay [10] was “inactive” in each case. The outcome in assay [2], in [3], in [4], in assay [7], in [8] and in assay [9] was inactive.
With `CC(=O)Nc1ccc(S(=O)(=O)Nc2cc(C)on2)cc1`, the Potency entry in assay [1], in assay [5], in assay [6] and in assay [10] was “inactive” throughout. For the same compound, the compound was called inactive in [2], in assay [3], in [4], in [7], in [8] and in assay [9].
As for `CCCCC(CC)CCC(CC(C)C)OS(=O)(=O)O` (stereo not drawn), the Potency entry in assay [1], in assay [5], in assay [6] and in [10] was “inactive” in each case. Besides, the compound was classed as inactive in [2], in [3], in assay [4], in assay [7] and in assay [9].
As to `CCNC(=O)C(C)OC(=O)Nc1ccccc1` (stereo not drawn), the Potency entry in assay [1], in assay [5], in assay [6] and in [10] was “inactive” throughout. In addition, the outcome in [2], in assay [3], in assay [4], in assay [8] and in assay [9] was inactive.
For the compound `CCCCNCC`, the Potency result in assay [1], in assay [5], in [6] and in [10] was “inactive” throughout. Also, the outcome in assay [2], in assay [3], in assay [4], in [7], in [8] and in [9] was inactive.
For `CC(=O)Oc1ccc(C(C)=O)cc1`, the Potency entry in [1], in [5], in assay [6] and in assay [10] was “inactive” throughout. Besides, the compound was called inactive in assay [2], in [3], in assay [4], in assay [8] and in assay [9].
Turning to `Cc1ccc(S(=O)(=O)NC(=O)NN2CC3CCCC3C2)cc1` (stereo not drawn), the Potency entry in assay [1], in assay [5], in assay [6] and in assay [10] was “inactive” throughout. Also, the compound was called inactive in [2], in assay [3], in assay [4], in [8] and in assay [9].
Take `CCCC(=O)OC`: the Potency result in assay [1], in assay [5], in assay [6] and in [10] was “inactive” throughout. Moreover, the compound was called inactive in [2], in assay [3], in assay [4], in [7] and in [9].
In the case of `CNC(C)=O`, the Potency entry in assay [1], in [5] and in assay [6] was “inactive” in each case. Further, the result in [2], in [3], in [4], in [7], in [8] and in [9] was inactive.
Regarding `CN1CCN(C(=O)C2CCCCC2)CC1`, the Potency entry in assay [1], in assay [5], in assay [6] and in assay [10] was “inactive” each time. The call in [2], in assay [3], in assay [4], in [8] and in assay [9] was inactive.
For the compound `CC/C=C/CCCCCCCCCCOC(C)=O`, the Potency entry in [1], in assay [5], in [6] and in [10] was “inactive” throughout. Further, the compound was classed as inactive in assay [2], in assay [3], in assay [4], in [7] and in assay [9].
